About 2,000 (36%) of roughly 5,500 compounds were called active. Another 18% or so got no clear call; they are omitted. Cut-off read from the data, not from the text of the source: active = normalized growth mostly below about 0.91 (no sharp cut-off); inconclusive = no clear call, values can overlap the other calls; inactive = mostly above about 0.92. The list shows a part of the results.
Assay: chemical genetic growth profiling, strain panel (AID 1159580);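 note: tested at 20 µM; growth read once vehicle control cultures reached saturation at 30 °C; 1 = growth at the plate median or of vehicle wells; lower values mean less growth of the strain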
Conditions: growth OD
[1] = S. cerevisiae deletion strains, locus YAL013W, strain DEP1, hits give low values
[2] = S. cerevisiae deletion strains, locus YBR229C, strain ROT2, hits give low values
[3] = S. cerevisiae deletion strains, locus YDL101C, strain DUN1, hits give low values
[4] = S. cerevisiae deletion strains, locus YDR150W, strain NUM1, hits give low values
[5] = S. cerevisiae deletion strains, locus YEL061C, strain CIN8, hits give low values
[6] = S. cerevisiae deletion strains, locus YGR078C, strain PAC10, hits give low values
[7] = S. cerevisiae deletion strains, locus YHR030C, strain SLT2, hits give low values
[8] = S. cerevisiae deletion strains, locus YHR087W, strain rtc3, hits give low values
[9] = S. cerevisiae deletion strains, locus YJL187C, strain SWE1, hits give low values
[10] = S. cerevisiae deletion strains, locus YJR043C, strain POL32, hits give low values
[11] = S. cerevisiae deletion strains, locus YJR075W, strain HOC1, hits give low values
[12] = S. cerevisiae deletion strains, locus YLR039C, strain RIC1, hits give low values
[13] = S. cerevisiae deletion strains, locus YLR058C, strain SHM2 (second series), hits give low values
[14] = S. cerevisiae deletion strains, locus YLR085C, strain ARP6, hits give low values
[15] = S. cerevisiae deletion strains, locus YLR262C, strain YPT6, hits give low values
[16] = S. cerevisiae deletion strains, locus YML094W, strain GIM5, hits give low values
[17] = S. cerevisiae deletion strains, locus YMR219W, strain ESC1, hits give low values
[18] = S. cerevisiae deletion strains, locus YMR263W, strain SAP30, hits give low values
[19] = S. cerevisiae deletion strains, locus YMR307W, strain GAS1, hits give low values
[20] = S. cerevisiae deletion strains, locus YNL153C, strain GIM3, hits give low values
[21] = S. cerevisiae deletion strains, locus YNL298W, strain CLA4 (second series), hits give low values
[22] = S. cerevisiae deletion strains, locus YNL322C, strain KRE1, hits give low values
[23] = S. cerevisiae deletion strains, locus YNR030W, strain Alg12, hits give low values
[24] = S. cerevisiae deletion strains, locus YOL006C, strain TOP1, hits give low values
[25] = S. cerevisiae deletion strains, locus YPL055C, strain LGE1, hits give low values
[26] = S. cerevisiae deletion strains, locus YPL241C, strain CIN2, hits give low values
[27] = S. cerevisiae deletion strains, locus YPR135W, strain CTF4, hits give low values
[28] = S. cerevisiae deletion strains, locus YGR229C, strain SMI1, hits give low values
[29] = S. cerevisiae deletion strains, locus YNL128W, strain TEP1, hits give low values

Measured: normalized growth

Cc1oc(S(=O)(=O)N(C)C)cc1C(=O)O
inactive: [1] 1.03 | [2] 1 | [3] 0.952 | [4] 1 | [5] 1.02 | [6] 1.01 | [7] 1.06 | [8] 1.03 | [9] 0.997 | [10] 0.987 | [11] 1 | [12] 1.07 | [13] 1 | [14] 1.08 | [15] 1.01 | [16] 1.06 | [17] 1.01 | [18] 0.985 | [19] 0.976 | [20] 1.01 | [21] 1 | [22] 1 | [23] 1.02 | [24] 1.06 | [25] 1.08 | [26] 1.09 | [27] 1.34

O=C(CCCCCCCCCCCCC1CCCC1)Nc1ccc(S(=O)(=O)c2ccc(NC(=O)CCCCCCCCCCCCC3CCCC3)cc2)cc1
inactive: [1] 1.01 | S. cerevisiae deletion strains, locus YBR021W, strain FUR4, hits give low values 1.04 | [2] 1.02 | S. cerevisiae deletion strains, locus YCL029C, strain bik1, hits give low values 0.992 | S. cerevisiae deletion strains, locus YDL035C, strain GPR1, hits give low values 1.02 | S. cerevisiae deletion strains, locus YDL074C, strain BRE1, hits give low values 1.07 | [3] 1.03 | S. cerevisiae deletion strains, locus YDL134C, strain PPH21, hits give low values 1.03 | S. cerevisiae deletion strains, locus YDL185W, strain tfp1, hits give low values 1.01 | S. cerevisiae deletion strains, locus YDL192W, strain arf1, hits give low values 0.997 | S. cerevisiae deletion strains, locus YDR101C, strain arx1, hits give low values 0.989 | [4] 1.02 | S. cerevisiae deletion strains, locus YDR162C, strain NBP2, hits give low values 1.03 | S. cerevisiae deletion strains, locus YDR318W, strain mcm21, hits give low values 0.989 | S. cerevisiae deletion strains, locus YDR388W, hits give low values 0.983 | S. cerevisiae deletion strains, locus YDR502C, strain sam2, hits give low values 1 | [5] 1.02 | S. cerevisiae deletion strains, locus YER110C, hits give low values 0.99 | S. cerevisiae deletion strains, locus YER155C, strain BEM2, hits give low values 1.02 | S. cerevisiae deletion strains, locus YER167W, strain BCK2, hits give low values 1.03 | S. cerevisiae deletion strains, locus YGL078C, strain dbp3, hits give low values 0.992 | S. cerevisiae deletion strains, locus YGL086W, strain mad1, hits give low values 1 | S. cerevisiae deletion strains, locus YGL248W, strain PDE1, hits give low values 1.03 | [6] 1.03 | S. cerevisiae deletion strains, locus YGR135W, strain pre9, hits give low values 1.01 | [28] 1.03 | S. cerevisiae deletion strains, locus YGR252W, strain gcn5, hits give low values 0.984 | [7] 1.02 | S. cerevisiae deletion strains, locus YHR079C, strain IRE1 (second series), hits give low values 0.99 | S. cerevisiae deletion strains, locus YHR094C, strain hxt1, hits give low values 0.996 | S. cerevisiae deletion strains, locus YHR129C, strain ARP1, hits give low values 1.02 | S. cerevisiae deletion strains, locus YHR200W, strain rpn10, hits give low values 0.998 | S. cerevisiae deletion strains, locus YIL066C, strain RNR3, hits give low values 1.02 | S. cerevisiae deletion strains, locus YIL073C, strain SPO22, hits give low values 0.99 | S. cerevisiae deletion strains, locus YIL125W, strain kgd1, hits give low values 1 | S. cerevisiae deletion strains, locus YIR030C, strain dcg1, hits give low values 0.99 | S. cerevisiae deletion strains, locus YJL095W, strain BCK1, hits give low values 1.04 | S. cerevisiae deletion strains, locus YJL134W, strain LCB3, hits give low values 1.02 | S. cerevisiae deletion strains, locus YJL168C, strain set2, hits give low values 1 | S. cerevisiae deletion strains, locus YJL187C, strain SWE1 (second series), hits give low values 1.02 | [10] 1.03 | [11] 1.03 | S. cerevisiae deletion strains, locus YKL009W, strain mrt4, hits give low values 0.991 | S. cerevisiae deletion strains, locus YKL068W, hits give low values 1 | S. cerevisiae deletion strains, locus YKL085W, strain MDH1 (second series), hits give low values 1 | S. cerevisiae deletion strains, locus YKL085W, strain MDH1, hits give low values 1 | S. cerevisiae deletion strains, locus YKL190W, strain CNB1, hits give low values 1.02 | S. cerevisiae deletion strains, locus YKR001C, strain vps1, hits give low values 0.991 | [12] 1.04 | S. cerevisiae deletion strains, locus YLR058C, strain SHM2, hits give low values 1.02 | S. cerevisiae deletion strains, locus YLR102C, strain apc9, hits give low values 0.989 | [15] 1.03 | S. cerevisiae deletion strains, locus YLR268W, strain sec22, hits give low values 0.997 | S. cerevisiae deletion strains, locus YLR330W, strain CHS5, hits give low values 1.02 | S. cerevisiae deletion strains, locus YLR342W, strain FKS1 (second series), hits give low values 1.03 | S. cerevisiae deletion strains, locus YLR371W, strain rom2, hits give low values 1 | S. cerevisiae deletion strains, locus YLR418C, strain cdc73, hits give low values 1 | S. cerevisiae deletion strains, locus YML016C, strain PPZ1, hits give low values 1.03 | S. cerevisiae deletion strains, locus YML032C, strain rad52, hits give low values 1 | S. cerevisiae deletion strains, locus YML124C, strain tub3, hits give low values 0.99 | S. cerevisiae deletion strains, locus YMR078C, strain ctf18, hits give low values 0.988 | S. cerevisiae deletion strains, locus YMR223W, strain ubp8, hits give low values 0.989 | [18] 1.04 | [19] 0.981 | S. cerevisiae deletion strains, locus YNL067W, strain RPL9B, hits give low values 1.04 | [29] 1.04 | [20] 1.02 | S. cerevisiae deletion strains, locus YNL233W, strain BNI4, hits give low values 1.03 | S. cerevisiae deletion strains, locus YNL250W, strain rad50, hits give low values 1 | S. cerevisiae deletion strains, locus YNL271C, strain bni1, hits give low values 0.998 | S. cerevisiae deletion strains, locus YNL298W, strain CLA4, hits give low values 1.01 | S. cerevisiae deletion strains, locus YNL307C, strain MCK1, hits give low values 0.99 | [22] 1.02 | S. cerevisiae deletion strains, locus YNR052C, strain pop2, hits give low values 0.993 | [24] 1.14 | S. cerevisiae deletion strains, locus YOL012C, strain htz1 0.857 | S. cerevisiae deletion strains, locus YOL147C, strain pex11, hits give low values 0.992 | S. cerevisiae deletion strains, locus YOR061W, strain CKA2, hits give low values 1.02 | S. cerevisiae deletion strains, locus YOR069W, strain VPS5, hits give low values 1.01 | S. cerevisiae deletion strains, locus YOR136W, strain idh2, hits give low values 0.994 | S. cerevisiae deletion strains, locus YOR144C, strain elg1, hits give low values 0.993 | S. cerevisiae deletion strains, locus YOR184W, strain ser1, hits give low values 0.99 | S. cerevisiae deletion strains, locus YOR316C, strain cot1, hits give low values 0.998 | [25] 1.05 | [26] 1.01 | S. cerevisiae deletion strains, locus YPR119W, strain clb2, hits give low values 0.984 | S. cerevisiae deletion strains, locus YPR141C, strain kar3, hits give low values 0.996 | S. cerevisiae deletion strains, locus YPR163C, strain tif3, hits give low values 0.993 | S. cerevisiae deletion strains, locus YPR167C, strain met16, hits give low values 0.997 | S. cerevisiae deletion strains, strain wtn01, hits give low values 0.997 | S. cerevisiae strains, strain wild type, hits give low values 1.01

Cc1[nH]ncc1-c1ccccc1
inactive: [1] 1 | [2] 0.978 | S. cerevisiae deletion strains, locus YCL061C, strain MRC1, hits give low values 0.973 | [3] 0.979 | [4] 1.01 | [5] 0.986 | [6] 0.998 | [28] 0.999 | [7] 0.981 | [8] 1.02 | [9] 0.983 | [10] 0.984 | [11] 1.02 | [12] 0.873 | [13] 0.986 | [14] 0.994 | [15] 0.896 | [16] 0.974 | [17] 0.995 | [18] 0.967 | [19] 0.933 | [29] 0.993 | [20] 0.961 | [21] 0.98 | [22] 1.01 | [23] 0.991 | [25] 1.07 | [26] 0.986 | [27] 0.921

Source: PubChem BioAssay AID1159580 (chemical genetic matrix, 2015)
